Shown are actives, neighbours in structure and some others; about 10% of the full set was active somewhere.
Luciferase inh: Firefly luciferase inhibition profiling of diverse chemical library using quantitative high-throughput screening | Luciferin 4-monooxygenase (Photinus pyralis), P08659 | purified P. pyralis luciferase, luminescence, biochemical | Potency, µM (titrated, usually from 115 µM), actives largely listed as inhibitors | actives 2.5% (n = 76,000) | AID 1347043, 2019; note: nearly all actives have a fitted effect of over 65% in size
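Cell-free enzyme assay, 10nM P. pyralis luciferase, luciferin and ATP each at 10uM. Inhibition profiled over a 6-point titration, read as luminescence.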
NIH3T3 tox: Cytotoxic Profiling in NIH 3T3 Cell Line of Diverse Libraries Using Quantitative High-Throughput Screening. actives 4.3% (n = 94,000). Potency, µM (top dose mostly 96.7 µM), usual class: inhibitors. NIH 3T3 viability, CellTiter-Glo ATP luminescence, 48-72 h; note: nearly all actives have a fitted effect of over 55% in size
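Cells were seeded at 400 per well, treated with pin-transferred compound, and kept 48 or 72 hr at 37 °C before CellTiter-Glo addition and luminescence imaging of cellular ATP.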
GPT2 inh: Primary qHTS assay for inhibitors of Glutamate pyruvate transaminase 2 (GPT2); Alanine aminotransferase 2 (Homo sapiens), Q8TD30; Recombinant GPT2, coupled pyruvate oxidase/HRP Amplex Red fluorescence; Potency, µM (doses to about 57.7 µM), hits mostly inhibitors; actives 0.25% (n = 100,000); AID 1671188, 2021; note: nearly all actives have a fitted effect of over 60% in size
Target sequence (Q8TD30 whole entry, looked up): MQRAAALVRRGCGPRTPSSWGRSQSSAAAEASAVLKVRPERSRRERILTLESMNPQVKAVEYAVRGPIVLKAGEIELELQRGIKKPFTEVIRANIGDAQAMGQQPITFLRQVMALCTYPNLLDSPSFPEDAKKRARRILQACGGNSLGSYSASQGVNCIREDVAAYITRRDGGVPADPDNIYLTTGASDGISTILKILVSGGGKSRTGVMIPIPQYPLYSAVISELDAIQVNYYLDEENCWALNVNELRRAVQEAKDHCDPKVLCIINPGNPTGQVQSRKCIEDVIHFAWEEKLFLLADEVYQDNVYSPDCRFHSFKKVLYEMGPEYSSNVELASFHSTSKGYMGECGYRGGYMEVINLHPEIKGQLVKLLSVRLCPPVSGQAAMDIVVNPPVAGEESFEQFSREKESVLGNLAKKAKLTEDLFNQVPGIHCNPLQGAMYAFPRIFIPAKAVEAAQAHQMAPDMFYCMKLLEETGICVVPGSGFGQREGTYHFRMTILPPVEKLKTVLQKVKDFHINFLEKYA
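GPT2 10ng/uL, a-KG 250uM, L-Ala 2mM, HEPES pH7.5 + 0.0001% Tween; 30 min RT. Then Amplex mix (PO/HRP/ThPP), 30 min RT dark, fluorescence. AOA 50uM used as positive control.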
NPR1 antag: Natriuretic polypeptide receptor (hNpr1) antagonism - Primary qHTS | HEK293 hNpr1 GloSensor cGMP, ANP-stimulated luminescence | Potency, µM (doses to about 46.3 µM), actives largely listed as inhibitors | actives 1.6% (n = 76,000) | AID 1347048, 2019; calls by dose curve; note: nearly all actives have a fitted effect of over 60% in size
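Compound pre-incubated 30 min at room temperature on GloSensor-loaded HEK293 cells stably carrying hNpr1 and the pGS-40F cGMP biosensor. Stimulation uses hNppA at 0.1 nM final; luminescence is taken at baseline and 20 min post-agonist.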
HEK cytotox: Cytotoxic Profiling in HEK 293 Cell Line of Diverse Libraries Using Quantitative High-Throughput Screening. HEK 293 viability, ATP luminescence (CellTiter-Glo), 48-72 h. Potency, µM (top dose mostly 115 µM), hits mostly inhibitors. actives 6.6% (n = 94,000); note: nearly all actives have a fitted effect of over 60% in size
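Read-out: CellTiter-Glo ATP luminescence. Cells: HEK 293, 250 cells/well. Exposure: 48 or 72 hr, 37 degree Celsius.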
Npr1 antag conf: Natriuretic polypeptide receptor (hNpr1) antagonism - Confirmation; shares compounds with NPR1 antag; HEK293 hNpr1 cGMP GloSensor luminescence, ANP-stimulated; Potency, µM (series often up to 57.6 µM), actives largely listed as inhibitors; actives 76% (n = 1,400); calls by dose curve; note: nearly all actives have a fitted effect of over 70% in size
NPR2 antag: Natriuretic polypeptide receptor (hNpr2) antagonism - Subtype selectivity assay. Potency, µM (highest dose often 57.6 µM), hits mostly inhibitors. HEK293 hNpr2 GloSensor cGMP luminescence, CNP-stimulated. AID 1347046, 2019. actives 67% (n = 1,400). shares compounds with NPR1 antag; calls by dose curve; note: nearly all actives have a fitted effect of over 70% in size
FLuc counter: Natriuretic polypeptide receptor (hNpr1) antagonism - Confirmation firefly luciferase (FLuc) inhibition counterscreen; shares compounds with NPR1 antag; purified FLuc enzyme, luminescence, Km substrate; Potency, µM (doses to about 57.6 µM), usual class: inhibitors; actives 0.7% (n = 1,400)
GloSensor ctrl: Natriuretic polypeptide receptor (hNpr1) antagonism - Counterscreen GloSensor control cell line. shares compounds with NPR1 antag. HEK293 GloSensor cGMP, SNP-stimulated, luminescence. Potency, µM (doses to about 57.6 µM), actives largely listed as inhibitors. actives 69% (n = 1,400); calls by dose curve; note: nearly all actives have a fitted effect of over 70% in size
Each line names hits and unclear results; the compound was inactive in the other large screens (follow-up assays come after a bar, where shown). Unless noted, calls come from the whole dose curve; as a rule, active = well fitted curve in the direction sought with a large enough effect; inconclusive = small, poorly fitted or top-dose-only effect, or another doubt; inactive = no such curve, though single readings can be large; an effect the other way counts as inactive or inconclusive.

Cc1ccc(C2Cn3nnc(C(=O)N4CCN(C(=O)c5cccc(C)c5)CC4)c3CO2)cc1 (centres undefined)	NIH3T3 tox inconclusive, NPR1 antag 11µM, HEK cytotox 45µM | Npr1 antag conf 22µM | NPR2 antag 22µM | FLuc counter inactive | GloSensor ctrl 19µM
O=C(c1ccc2[nH]ccc2c1)N1CCC2(CC1)N=C(c1ccc(Br)cc1)NO2	NIH3T3 tox inconclusive, NPR1 antag 11µM, HEK cytotox inconclusive | Npr1 antag conf 24µM | NPR2 antag 14µM | FLuc counter inactive | GloSensor ctrl 11µM
COc1ccc(Cn2c(=O)c(C(=O)NCCSC)nc3cccnc32)cc1	none (no result: Luciferase inh, NPR1 antag)
Cc1ccc(-c2cc(C(=O)NCc3cccc(Cl)c3)c3cnn(C)c3n2)cc1	none (no result: Luciferase inh, NPR1 antag)
Cc1ccccc1NC(=O)c1cc2n(n1)CC(c1ccc(Cl)cc1)OC2 (centres undefined)	NIH3T3 tox inconclusive, NPR1 antag inconclusive, HEK cytotox inconclusive
COC(=O)[C@@H]1Cc2ncn(Cc3ccc(Cl)cc3)c2CN1Cc1cccc(C#N)c1	NIH3T3 tox inconclusive, NPR1 antag inconclusive, HEK cytotox 63µM | Npr1 antag conf inconclusive | NPR2 antag inconclusive | FLuc counter inactive | GloSensor ctrl inconclusive
Cc1ccc(-c2cc(C(=O)N3CCN(Cc4ccccc4)CC3)c3cnn(C)c3n2)cc1	NIH3T3 tox inconclusive, HEK cytotox inconclusive (no result: Luciferase inh, NPR1 antag)
COc1ccc(C(=O)N2CCCC3(CC(c4cccc(C(F)(F)F)c4)=NO3)C2)cc1 (centres undefined)	NIH3T3 tox inconclusive, HEK cytotox inconclusive
CCN1CCN(CCCNC(=O)C2N(c3ccc(OC)cc3)C(=O)C23CCCCC3)CC1 (centres undefined)	none
O=C(c1ccncc1)N1CC2CCC(C1)N2Cc1ccc(-c2cccs2)cc1	NIH3T3 tox inconclusive, HEK cytotox inconclusive (no result: Luciferase inh, NPR1 antag) | Npr1 antag conf 4.3µM | NPR2 antag 5.4µM | FLuc counter inactive | GloSensor ctrl 4.3µM
NC(=O)Cc1c[nH]c2ncc(-c3ccc(Oc4ccccc4)cc3)cc12	NIH3T3 tox 22µM, NPR1 antag 7.9µM, HEK cytotox 35µM | Npr1 antag conf 7.9µM | NPR2 antag 11µM | FLuc counter inactive | GloSensor ctrl 7.9µM
Cc1oc(C(O)c2ccccc2F)nc1C(=O)Nc1ccccc1 (centres undefined)	Luciferase inh inconclusive, NIH3T3 tox inconclusive, HEK cytotox inconclusive
OCC1CCCN(c2ccc(-c3nc(-c4cccc(C(F)(F)F)c4)no3)cn2)C1 (centres undefined)	NIH3T3 tox inconclusive, NPR1 antag 14µM | Npr1 antag conf 14µM | NPR2 antag 17µM | FLuc counter inconclusive | GloSensor ctrl 17µM
O=C(c1ccccc1)N1CCC2(CC1)N=C(c1ccc(Br)cc1)NO2	NIH3T3 tox inconclusive, NPR1 antag 16µM, HEK cytotox inconclusive | Npr1 antag conf 27µM | NPR2 antag inconclusive | FLuc counter inactive | GloSensor ctrl inconclusive
Cc1c(CC(=O)N2CCOCC2)c2c(n1Cc1ccccc1F)CCCC2=O	none
COc1ncccc1-c1cnc2[nH]cc(CC(=O)Nc3cccc(Cl)c3)c2c1	NIH3T3 tox inconclusive, NPR1 antag inconclusive, HEK cytotox 32µM | Npr1 antag conf 40µM | NPR2 antag inconclusive | FLuc counter inactive | GloSensor ctrl 44µM
Cc1cc(C(=O)N2CCNCC(O)C2)c(-c2ccccc2)o1 (centres undefined)	none
O=C(NCc1ccccc1)C1CCN(C(=O)c2ncn3c2COC(c2ccc(Cl)cc2)C3)CC1 (centres undefined)	Luciferase inh inconclusive
Cc1ccc(C(=O)N2CCC(Cc3nc(-c4ccc(F)cc4)no3)CC2)cn1	NIH3T3 tox inconclusive, NPR1 antag 1.1µM, HEK cytotox inconclusive | Npr1 antag conf 1.4µM | NPR2 antag 1.9µM | FLuc counter inactive | GloSensor ctrl 1.5µM
Cc1cc(C)n(CC(=O)N[C@@H]2CN(Cc3ccccc3)C[C@H]2CN(C)C)c(=O)n1	NPR1 antag 11µM | Npr1 antag conf inactive | NPR2 antag inactive | FLuc counter inactive | GloSensor ctrl inactive
COc1ccc2c(c1)C(CNCc1ccccc1)=CC(C)(C)CO2	HEK cytotox inconclusive (no result: Luciferase inh, GPT2 inh, NPR1 antag)
CCc1[nH]c2c(CNC(=O)c3c(C)cc(C)n(C)c3=O)cc(F)cc2c1C	none
CN1CCC(NC[C@H]2O[C@H](Cc3cc(-c4cccc(O)c4)on3)CC[C@@H]2O)CC1	NPR1 antag inconclusive | Npr1 antag conf inconclusive | NPR2 antag inactive | FLuc counter inactive | GloSensor ctrl inconclusive
COc1ccc(CN2CCOC[C@H]2c2ncc(-c3ccc(C)cc3)[nH]2)cc1	NIH3T3 tox 100µM, HEK cytotox inconclusive | Npr1 antag conf inactive | NPR2 antag inconclusive | FLuc counter inactive | GloSensor ctrl inactive
O=C(c1cccc(Br)c1)N1CCN(c2cc(-c3ccc(Cl)cc3)[nH]n2)CC1	NIH3T3 tox 32µM, NPR1 antag inconclusive, HEK cytotox 40µM | Npr1 antag conf 24µM | NPR2 antag inconclusive | FLuc counter inactive | GloSensor ctrl inconclusive
COc1cc(CN2CCC3(CCNCC3)C2)cc(OC)c1OC	HEK cytotox inconclusive
O=C(Nc1ccc(F)cc1)c1cc2n(n1)CC(c1ccc3c(c1)OCO3)OC2 (centres undefined)	NIH3T3 tox inconclusive, NPR1 antag 13µM, HEK cytotox inconclusive | Npr1 antag conf 22µM | NPR2 antag 34µM | FLuc counter inactive | GloSensor ctrl inconclusive
O=C(c1cc(CN2CCOCC2)on1)N1CCC(c2nc(C3CCOCC3)no2)C1 (centres undefined)	none | Npr1 antag conf inactive | NPR2 antag inactive | FLuc counter inactive | GloSensor ctrl inactive
